# Test results reported in PMC7862700, “An all-to-all approach to the identification of sequence-specific readers for epigenetic DNA modifications on cytosine”.
# Assays:
# Assay in all cases: DAPPL (digital affinity profiling via proximity ligation, sequencing); 10 mM Tris-HCl pH 7.5, 50 mM NaCl, 1 mM DTT, 4% glycerol, room temperature, 30 min; GST-TFs on glutathione beads, 16-mer random dsDNA library, 0.1% formaldehyde crosslink after washing; high values mean tight binding
# [1] = molecular target: T1, FEV (Homo sapiens, UniProt Q99581 1-238); conditions: protein: recombinant; tags: N-terminal GST; dsDNA, one strand shown
# T1 sequence: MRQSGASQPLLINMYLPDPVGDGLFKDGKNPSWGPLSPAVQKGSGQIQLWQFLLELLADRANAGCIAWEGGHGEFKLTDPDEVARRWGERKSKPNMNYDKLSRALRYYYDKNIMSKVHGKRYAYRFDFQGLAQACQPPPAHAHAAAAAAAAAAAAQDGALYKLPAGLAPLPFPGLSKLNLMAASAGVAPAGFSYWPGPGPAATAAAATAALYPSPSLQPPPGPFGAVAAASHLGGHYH
# Method in brief: (§1)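 After expression in yeast as GST fusions, human transcription factors were bound to glutathione beads, DNA-barcoded and mixed with a tag-only sample. The pools were incubated with 200 nmole of a 16-mer random double-stranded DNA library in Tris/NaCl/DTT/glycerol buffer (30 min, room temperature), washed and crosslinked with 0.1% formaldehyde. Proximity ligation with BsaI/T4 ligase ran for 1 h at 37 °C, before PCR amplification and sequencing on an Illumina NextSeq500. Binding signal is a hexamer's read frequency for a factor divided by its frequency for the tag-only sample.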
# [2] = molecular target: ETV5 (Homo sapiens, UniProt P41161 1-510); conditions: protein: recombinant; tags: N-terminal GST; dsDNA, one strand shown
# Method in brief: as §1
# [3] = molecular target: HSF1 (Homo sapiens, UniProt Q00613 1-529); conditions: protein: recombinant; tags: N-terminal GST; chain copies: 3; dsDNA, one strand shown
# Method in brief: as §1
# [4] = molecular target: T2, SPIC (Homo sapiens, UniProt Q8N5J4 1-248); conditions: protein: recombinant; tags: N-terminal GST; dsDNA, one strand shown
# T2 sequence: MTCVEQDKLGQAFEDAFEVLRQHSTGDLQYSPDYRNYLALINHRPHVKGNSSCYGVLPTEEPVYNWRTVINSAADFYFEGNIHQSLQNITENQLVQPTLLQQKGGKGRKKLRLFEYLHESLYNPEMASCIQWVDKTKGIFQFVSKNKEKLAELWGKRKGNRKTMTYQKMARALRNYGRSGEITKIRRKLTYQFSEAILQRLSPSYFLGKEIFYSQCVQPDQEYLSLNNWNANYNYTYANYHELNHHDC
# Method in brief: as §1
# [5] = molecular target: ELF4 (Homo sapiens, UniProt Q99607 1-663); conditions: protein: recombinant; tags: N-terminal GST; dsDNA, one strand shown
# Method in brief: as §1
# [6] = molecular target: T3, ELK4 (Homo sapiens, UniProt P28324-2 1-405); conditions: protein: recombinant; tags: N-terminal GST; dsDNA, one strand shown
# T3 sequence: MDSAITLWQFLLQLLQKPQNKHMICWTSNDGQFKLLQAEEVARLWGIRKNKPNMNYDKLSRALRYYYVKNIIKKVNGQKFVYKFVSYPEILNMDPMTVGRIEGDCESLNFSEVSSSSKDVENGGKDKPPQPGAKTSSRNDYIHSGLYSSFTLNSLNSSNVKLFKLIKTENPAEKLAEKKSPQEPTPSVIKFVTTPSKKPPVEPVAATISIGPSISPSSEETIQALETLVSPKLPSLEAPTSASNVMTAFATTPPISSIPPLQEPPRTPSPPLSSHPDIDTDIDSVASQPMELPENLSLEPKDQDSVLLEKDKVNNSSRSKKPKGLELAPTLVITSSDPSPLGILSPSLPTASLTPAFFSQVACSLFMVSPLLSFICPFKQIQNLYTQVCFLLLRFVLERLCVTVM
# Method in brief: as §1
# [7] = molecular target: T4, ETV2 (Homo sapiens, UniProt O00321 1-342); conditions: protein: recombinant; tags: N-terminal GST; dsDNA, one strand shown
# T4 sequence: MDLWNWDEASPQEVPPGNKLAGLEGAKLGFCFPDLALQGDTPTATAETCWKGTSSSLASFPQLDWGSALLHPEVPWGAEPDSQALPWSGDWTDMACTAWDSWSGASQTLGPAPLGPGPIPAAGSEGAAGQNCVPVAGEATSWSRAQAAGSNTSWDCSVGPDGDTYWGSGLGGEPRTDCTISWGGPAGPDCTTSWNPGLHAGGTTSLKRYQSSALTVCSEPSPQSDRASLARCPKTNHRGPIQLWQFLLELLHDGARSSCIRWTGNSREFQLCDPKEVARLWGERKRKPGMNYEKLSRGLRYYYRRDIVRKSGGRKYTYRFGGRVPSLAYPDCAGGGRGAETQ
# Method in brief: as §1
# [8] = molecular target: T5, ELF3 (Homo sapiens, UniProt P78545 1-371); conditions: protein: recombinant; tags: N-terminal GST; dsDNA, one strand shown
# T5 sequence: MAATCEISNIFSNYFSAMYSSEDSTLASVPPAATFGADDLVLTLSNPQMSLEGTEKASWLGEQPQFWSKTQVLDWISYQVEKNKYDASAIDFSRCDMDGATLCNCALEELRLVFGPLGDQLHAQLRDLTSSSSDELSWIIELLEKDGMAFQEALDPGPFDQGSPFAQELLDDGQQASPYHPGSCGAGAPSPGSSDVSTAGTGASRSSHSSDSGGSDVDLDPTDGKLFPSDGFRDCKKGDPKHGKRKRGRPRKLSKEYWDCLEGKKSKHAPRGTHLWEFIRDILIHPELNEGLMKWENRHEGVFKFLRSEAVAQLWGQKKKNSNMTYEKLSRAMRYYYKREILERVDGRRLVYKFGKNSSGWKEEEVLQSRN
# Method in brief: as §1
# [9] = molecular target: CRX (Homo sapiens, UniProt O43186 1-299); conditions: protein: recombinant; tags: N-terminal GST; dsDNA, one strand shown
# Method in brief: as §1
# [10] = molecular target: ETV1 (Homo sapiens, UniProt P50549 1-477); conditions: protein: recombinant; tags: N-terminal GST; dsDNA, one strand shown
# Method in brief: as §1
# [11] = molecular target: T6, ERF (Homo sapiens, UniProt P50548 1-548); conditions: protein: recombinant; tags: N-terminal GST; dsDNA, one strand shown
# T6 sequence: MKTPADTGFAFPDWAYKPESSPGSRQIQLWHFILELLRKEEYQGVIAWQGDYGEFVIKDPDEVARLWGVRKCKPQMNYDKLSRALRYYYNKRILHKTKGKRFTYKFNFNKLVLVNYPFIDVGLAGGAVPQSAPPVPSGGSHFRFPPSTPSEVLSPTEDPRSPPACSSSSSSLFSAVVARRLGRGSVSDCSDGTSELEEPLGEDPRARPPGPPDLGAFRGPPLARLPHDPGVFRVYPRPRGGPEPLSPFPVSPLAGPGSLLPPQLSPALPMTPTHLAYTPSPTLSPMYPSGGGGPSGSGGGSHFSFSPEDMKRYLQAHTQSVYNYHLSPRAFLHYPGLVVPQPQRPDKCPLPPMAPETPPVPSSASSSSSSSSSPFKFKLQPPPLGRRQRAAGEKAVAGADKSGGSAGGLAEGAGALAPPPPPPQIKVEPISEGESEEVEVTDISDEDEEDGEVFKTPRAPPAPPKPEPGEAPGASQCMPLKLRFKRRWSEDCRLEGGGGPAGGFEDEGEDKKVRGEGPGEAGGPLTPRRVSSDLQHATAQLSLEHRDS
# Method in brief: as §1
# [12] = molecular target: T7, ETV3L (Homo sapiens, UniProt Q6ZN32 1-361); conditions: protein: recombinant; tags: N-terminal GST; dsDNA, one strand shown
# T7 sequence: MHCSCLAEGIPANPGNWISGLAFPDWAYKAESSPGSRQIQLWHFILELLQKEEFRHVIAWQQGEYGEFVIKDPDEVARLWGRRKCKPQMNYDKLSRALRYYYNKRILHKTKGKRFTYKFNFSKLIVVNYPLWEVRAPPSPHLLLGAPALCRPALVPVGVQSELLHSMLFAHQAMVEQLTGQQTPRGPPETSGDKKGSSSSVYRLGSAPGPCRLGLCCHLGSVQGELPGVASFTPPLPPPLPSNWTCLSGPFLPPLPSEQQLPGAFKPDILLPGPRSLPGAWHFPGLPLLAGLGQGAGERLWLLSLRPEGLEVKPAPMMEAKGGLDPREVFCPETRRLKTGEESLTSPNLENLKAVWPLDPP
# Method in brief: as §1
# [13] = molecular target: T8, ETS2 (Homo sapiens, UniProt P15036 1-469); conditions: protein: recombinant; tags: N-terminal GST; dsDNA, one strand shown
# T8 sequence: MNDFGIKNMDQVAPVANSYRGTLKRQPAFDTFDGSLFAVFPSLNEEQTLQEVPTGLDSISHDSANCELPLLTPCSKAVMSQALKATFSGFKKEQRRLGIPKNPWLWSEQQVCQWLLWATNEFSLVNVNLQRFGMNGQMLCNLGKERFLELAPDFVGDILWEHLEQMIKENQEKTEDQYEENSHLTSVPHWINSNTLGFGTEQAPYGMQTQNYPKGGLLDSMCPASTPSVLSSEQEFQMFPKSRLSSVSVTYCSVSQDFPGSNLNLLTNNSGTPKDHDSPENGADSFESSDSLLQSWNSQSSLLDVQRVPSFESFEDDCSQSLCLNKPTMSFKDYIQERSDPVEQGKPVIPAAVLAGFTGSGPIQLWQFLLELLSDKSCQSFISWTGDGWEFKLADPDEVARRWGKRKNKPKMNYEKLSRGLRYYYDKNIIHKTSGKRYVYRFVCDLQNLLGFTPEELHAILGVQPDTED
# Method in brief: as §1
# [14] = molecular target: T9, SPDEF (Homo sapiens, UniProt O95238 1-335); conditions: protein: recombinant; tags: N-terminal GST; dsDNA, one strand shown
# T9 sequence: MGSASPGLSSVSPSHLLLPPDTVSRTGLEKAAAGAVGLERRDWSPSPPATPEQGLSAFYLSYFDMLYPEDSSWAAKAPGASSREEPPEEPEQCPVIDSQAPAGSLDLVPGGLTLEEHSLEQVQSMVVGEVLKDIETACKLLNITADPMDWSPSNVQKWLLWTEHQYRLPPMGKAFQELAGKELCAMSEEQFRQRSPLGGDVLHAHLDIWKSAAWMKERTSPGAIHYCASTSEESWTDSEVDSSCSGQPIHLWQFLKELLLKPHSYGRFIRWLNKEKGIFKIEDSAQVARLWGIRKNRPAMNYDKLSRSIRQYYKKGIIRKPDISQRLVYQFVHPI
# Method in brief: as §1
# [15] = molecular target: T10, ETV7 (Homo sapiens, UniProt Q9Y603 1-341); conditions: protein: recombinant; tags: N-terminal GST; dsDNA, one strand shown
# T10 sequence: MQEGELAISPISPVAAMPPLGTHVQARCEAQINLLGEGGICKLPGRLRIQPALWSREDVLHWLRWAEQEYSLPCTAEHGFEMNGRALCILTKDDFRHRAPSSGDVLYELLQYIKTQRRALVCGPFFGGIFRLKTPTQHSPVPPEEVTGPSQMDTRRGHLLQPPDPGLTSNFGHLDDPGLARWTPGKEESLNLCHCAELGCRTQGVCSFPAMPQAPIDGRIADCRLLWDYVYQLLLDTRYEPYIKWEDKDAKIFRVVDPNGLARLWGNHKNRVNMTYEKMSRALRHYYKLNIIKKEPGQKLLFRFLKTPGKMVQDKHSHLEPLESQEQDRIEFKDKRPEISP
# Method in brief: as §1
# [16] = molecular target: T11, ELF5 (Homo sapiens, UniProt Q9UKW6-2 1-255); conditions: protein: recombinant; tags: N-terminal GST; dsDNA, one strand shown
# T11 sequence: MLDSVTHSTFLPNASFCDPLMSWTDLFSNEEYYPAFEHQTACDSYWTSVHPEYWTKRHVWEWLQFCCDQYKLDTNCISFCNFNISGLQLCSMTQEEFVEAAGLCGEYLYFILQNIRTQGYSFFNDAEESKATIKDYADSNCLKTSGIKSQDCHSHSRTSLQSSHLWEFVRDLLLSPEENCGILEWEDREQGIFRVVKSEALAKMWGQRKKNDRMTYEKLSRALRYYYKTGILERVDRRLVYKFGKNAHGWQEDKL
# Method in brief: as §1
# [17] = molecular target: T12, ETV3 (Homo sapiens, UniProt P41162-2 1-143); conditions: protein: recombinant; tags: N-terminal GST; dsDNA, one strand shown
# T12 sequence: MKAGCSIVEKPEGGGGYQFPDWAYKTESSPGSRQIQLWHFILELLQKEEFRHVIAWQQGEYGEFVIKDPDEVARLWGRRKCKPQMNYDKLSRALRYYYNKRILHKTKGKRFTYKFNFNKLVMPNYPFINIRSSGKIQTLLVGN
# Method in brief: as §1
# [18] = molecular target: ETV6 (Homo sapiens, UniProt P41212 1-452); conditions: protein: recombinant; tags: N-terminal GST; dsDNA, one strand shown
# Method in brief: as §1
# ETV5, sequence (P41161 whole entry): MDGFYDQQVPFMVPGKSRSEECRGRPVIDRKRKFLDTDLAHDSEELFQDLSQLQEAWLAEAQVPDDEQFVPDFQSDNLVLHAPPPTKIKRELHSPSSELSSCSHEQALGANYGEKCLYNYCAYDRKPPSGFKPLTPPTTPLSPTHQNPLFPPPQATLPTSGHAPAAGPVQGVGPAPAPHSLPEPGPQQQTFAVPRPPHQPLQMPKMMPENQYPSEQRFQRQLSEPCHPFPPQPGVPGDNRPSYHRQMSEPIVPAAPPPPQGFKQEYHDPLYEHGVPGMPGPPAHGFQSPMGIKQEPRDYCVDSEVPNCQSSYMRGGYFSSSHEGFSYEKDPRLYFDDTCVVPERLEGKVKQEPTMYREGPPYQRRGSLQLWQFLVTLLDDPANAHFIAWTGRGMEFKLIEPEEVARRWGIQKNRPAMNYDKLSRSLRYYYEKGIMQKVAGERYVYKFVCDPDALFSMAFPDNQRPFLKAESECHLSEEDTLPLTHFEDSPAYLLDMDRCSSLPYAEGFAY
# ETV1, sequence (P50549 whole entry): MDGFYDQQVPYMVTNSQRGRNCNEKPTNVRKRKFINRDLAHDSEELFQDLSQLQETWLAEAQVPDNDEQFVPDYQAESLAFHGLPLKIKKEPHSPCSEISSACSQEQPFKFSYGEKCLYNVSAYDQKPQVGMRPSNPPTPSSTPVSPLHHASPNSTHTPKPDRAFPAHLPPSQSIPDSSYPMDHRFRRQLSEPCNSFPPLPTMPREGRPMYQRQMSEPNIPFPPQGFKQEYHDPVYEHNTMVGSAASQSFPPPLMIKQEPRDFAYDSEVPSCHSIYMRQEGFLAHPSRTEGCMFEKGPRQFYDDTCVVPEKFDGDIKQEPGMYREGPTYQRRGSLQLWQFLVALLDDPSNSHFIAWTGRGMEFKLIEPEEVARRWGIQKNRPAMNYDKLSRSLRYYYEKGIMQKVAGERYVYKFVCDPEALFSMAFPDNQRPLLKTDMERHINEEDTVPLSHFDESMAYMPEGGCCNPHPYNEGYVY
# ELF4, sequence (Q99607 whole entry): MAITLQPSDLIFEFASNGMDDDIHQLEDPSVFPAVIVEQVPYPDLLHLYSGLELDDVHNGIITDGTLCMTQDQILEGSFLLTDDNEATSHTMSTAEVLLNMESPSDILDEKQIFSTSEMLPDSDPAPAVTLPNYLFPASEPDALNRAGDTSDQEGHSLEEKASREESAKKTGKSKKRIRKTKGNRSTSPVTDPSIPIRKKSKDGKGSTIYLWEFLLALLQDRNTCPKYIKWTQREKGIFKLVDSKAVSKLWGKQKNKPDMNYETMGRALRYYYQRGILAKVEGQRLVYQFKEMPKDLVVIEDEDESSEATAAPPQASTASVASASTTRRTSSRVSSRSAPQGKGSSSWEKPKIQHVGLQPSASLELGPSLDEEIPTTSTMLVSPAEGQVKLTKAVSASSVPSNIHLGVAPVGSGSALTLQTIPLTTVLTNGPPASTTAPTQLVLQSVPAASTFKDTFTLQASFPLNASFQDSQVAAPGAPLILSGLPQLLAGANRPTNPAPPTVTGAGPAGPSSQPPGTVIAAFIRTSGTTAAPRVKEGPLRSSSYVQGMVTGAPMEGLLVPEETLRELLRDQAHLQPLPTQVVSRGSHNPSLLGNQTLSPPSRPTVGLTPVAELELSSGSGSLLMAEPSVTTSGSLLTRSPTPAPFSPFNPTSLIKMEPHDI
# CRX, sequence (O43186 whole entry): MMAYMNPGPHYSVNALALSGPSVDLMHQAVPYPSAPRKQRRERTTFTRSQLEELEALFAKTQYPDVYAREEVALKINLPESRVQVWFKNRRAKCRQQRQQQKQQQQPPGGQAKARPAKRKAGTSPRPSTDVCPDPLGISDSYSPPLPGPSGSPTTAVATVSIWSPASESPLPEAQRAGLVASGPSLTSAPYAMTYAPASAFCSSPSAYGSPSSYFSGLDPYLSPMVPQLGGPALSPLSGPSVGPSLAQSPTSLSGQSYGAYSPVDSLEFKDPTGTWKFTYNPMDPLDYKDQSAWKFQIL
# ETV6, sequence (P41212 whole entry): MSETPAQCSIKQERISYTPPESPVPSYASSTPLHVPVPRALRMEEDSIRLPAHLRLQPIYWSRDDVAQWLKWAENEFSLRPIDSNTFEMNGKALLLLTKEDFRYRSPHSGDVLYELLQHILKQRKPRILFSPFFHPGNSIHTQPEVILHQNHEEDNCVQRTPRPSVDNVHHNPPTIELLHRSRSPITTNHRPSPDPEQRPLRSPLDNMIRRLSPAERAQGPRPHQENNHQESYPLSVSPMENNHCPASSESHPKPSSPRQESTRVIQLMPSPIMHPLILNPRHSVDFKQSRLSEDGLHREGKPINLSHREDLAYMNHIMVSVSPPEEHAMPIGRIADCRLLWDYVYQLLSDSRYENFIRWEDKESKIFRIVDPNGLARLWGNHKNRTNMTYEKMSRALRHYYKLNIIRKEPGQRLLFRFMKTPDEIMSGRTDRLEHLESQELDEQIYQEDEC
# HSF1, sequence (Q00613 whole entry): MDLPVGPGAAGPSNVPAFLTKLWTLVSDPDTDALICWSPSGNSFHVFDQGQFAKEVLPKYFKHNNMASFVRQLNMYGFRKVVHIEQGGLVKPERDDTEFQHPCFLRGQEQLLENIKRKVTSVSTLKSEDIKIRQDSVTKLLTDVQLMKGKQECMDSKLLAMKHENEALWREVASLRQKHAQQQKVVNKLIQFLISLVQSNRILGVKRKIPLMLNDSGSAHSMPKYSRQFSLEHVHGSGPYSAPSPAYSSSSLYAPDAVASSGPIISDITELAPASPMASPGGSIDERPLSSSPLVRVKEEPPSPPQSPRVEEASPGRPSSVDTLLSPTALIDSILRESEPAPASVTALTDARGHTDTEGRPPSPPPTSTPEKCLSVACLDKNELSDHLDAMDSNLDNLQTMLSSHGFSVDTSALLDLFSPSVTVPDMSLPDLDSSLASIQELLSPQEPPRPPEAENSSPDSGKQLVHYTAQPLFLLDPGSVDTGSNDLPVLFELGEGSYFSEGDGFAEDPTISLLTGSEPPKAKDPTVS
sequence,measurement,setting,value
TTCACG,binding signal,[1],"1.28 fold enrichment (6-mer frequency, TF over GST control)"
same,binding signal,[2],"1.34 fold enrichment (6-mer frequency, TF over GST control)"
same,binding signal,[3],"1.51 fold enrichment (6-mer frequency, TF over GST control)"
same,binding signal,[4],"1.45 fold enrichment (6-mer frequency, TF over GST control)"
same,binding signal,[5],"1.46 fold enrichment (6-mer frequency, TF over GST control)"
same,binding signal,[6],"1.55 fold enrichment (6-mer frequency, TF over GST control)"
same,binding signal,[7],"1.34 fold enrichment (6-mer frequency, TF over GST control)"
same,binding signal,[8],"1.41 fold enrichment (6-mer frequency, TF over GST control)"
same,binding signal,[9],"1.26 fold enrichment (6-mer frequency, TF over GST control)"
same,binding signal,[10],"1.32 fold enrichment (6-mer frequency, TF over GST control)"
same,binding signal,[11],"1.44 fold enrichment (6-mer frequency, TF over GST control)"
same,binding signal,[12],"1.32 fold enrichment (6-mer frequency, TF over GST control)"
same,binding signal,[13],"1.34 fold enrichment (6-mer frequency, TF over GST control)"
same,binding signal,[14],"1.34 fold enrichment (6-mer frequency, TF over GST control)"
same,binding signal,[15],"1.43 fold enrichment (6-mer frequency, TF over GST control)"
same,binding signal,[16],"1.38 fold enrichment (6-mer frequency, TF over GST control)"
same,binding signal,[17],"1.35 fold enrichment (6-mer frequency, TF over GST control)"
same,binding signal,[18],"1.43 fold enrichment (6-mer frequency, TF over GST control)"
